Assay [1] can be described thus: optical density shifts of acrAB sulA E. coli – strain DRC41, OD650, 48 h, E. coli filamentation inducer project, primary screen (AID 1152).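 Note: E. coli MC1000 strain DRC41 lacking acrAB efflux pump and sulA.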 Particulars: higher = more signal, called active from +8 up or from −8 down.
A short description of assay [2]: probe aLefty1 binding on compound microarray – biochemical, small-molecule microarray, 635/667 nm fluorescence, primary screen (AID 1153).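 Note: score merges spot fluorescence with signal-to-noise ratio from the scanned slide images.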 The settings on record: higher = more signal.
A short description of assay [3]: plasmodial surface anion channel blockers, osmotic lysis – cell-based, P. falciparum Indochina, OD700, 1 h, primary screen (AID 1154). The settings on record: P. falciparum Indochina infected RBC osmotic lysis, higher = more signal, called active from +8 up or from −8 down.
A short description of assay [4]: plasmodial surface anion channel blockers, osmotic lysis – cell-based, P. falciparum Indochina, OD700, 2 h, primary screen (AID 1155).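 Note: lysis reports solute entry through the parasite surface anion channel PSAC.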 Particulars: P. falciparum Indochina infected erythrocytes, higher = more signal, called active from +8 up or from −8 down.
The nature of assay [5]: changes in parasitized red cell lysis, either direction – P. falciparum Indochina, OD700, 3 h, PSAC antagonist project, primary screen (AID 1156). Particulars: P. falciparum-infected erythrocytes, osmotic lysis, higher = more signal, called active from +8 up or from −8 down.
A short description of assay [6]: plasmodial surface anion channel blockers, osmotic lysis – cell-based, P. falciparum Indochina, OD700, 18 h, primary screen (AID 1157). Particulars: P. falciparum Indochina infected erythrocytes, osmotic lysis OD700, 18 h; higher = more signal, called active from +8 up or from −8 down.
Assay [7] in a line: S6 kinase pathway phospho-S6 level changes – cell-based, A549, cytoblot, luminescence, serum-stimulated, primary screen (AID 1158).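 Note: serum-stimulated A549 lung adenocarcinoma cells; signal is phosphorylated S6 detected by cytoblot immunostaining with HRP secondary.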 Particulars: 5 h, higher = more signal.
In assay [8] the target is NADPH oxidase 2 (Homo sapiens) (UniProt P04839). Description: compounds shifting NOX2 Amplex Red fluorescence – cell-based, HEK293-NOX2, PMA-stimulated, NOX inhibitor project, primary screen (AID 1159). Note: test concentration not given here. The settings on record: 45 min, higher = more signal, called active from +8 up or from −8 down.
Assay [9] addresses NADPH oxidase 4 (Homo sapiens) (UniProt Q9NPH5). Description: compounds shifting NOX4 Amplex Red fluorescence – cell-based, HEK293-NOX4, tetracycline-induced, NOX inhibitor project, primary screen (AID 1160). The settings on record: HEK293-NOX4, Amplex Red H2O2 fluorescence, 45 min; higher = more signal, called active from +8 up or from −8 down.
Assay [10] addresses NADPH oxidase 5 (Homo sapiens) (UniProt Q96PH1). Description: compounds shifting NOX5 Amplex Red fluorescence – cell-based, HEK293-NOX5, NOX inhibitor project, primary screen (AID 1161). The settings on record: HEK293-NOX5, ionomycin, 45 min, higher = more signal.
A short description of assay [11]: compound effects on lung adenocarcinoma cell viability – A549, calcein-AM fluorescence, 48 h, basal, profiling panel (AID 1162). Note: test concentration not given here. Particulars: higher = more signal.
Assay [12] can be described thus: compound effects on differentiated 3T3-L1 adipocyte viability – cell-based, 3T3-L1 adipocytes, calcein-AM fluorescence, 48 h, basal, profiling panel (AID 1163). Note: test concentration not given here. Particulars: 3T3-L1 adipocytes viability, higher = more signal.
A short description of assay [13]: compound effects on hepatocellular carcinoma cell viability – HepG2, calcein-AM fluorescence, 48 h, basal, profiling panel (AID 1164). Note: test concentration not given here. The settings on record: higher = more signal.
Assay [14] in a line: compound effects on multiple myeloma cell viability – MM1S, calcein-AM fluorescence, 48 h, basal, profiling panel (AID 1165).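 Note: viability of MM1S multiple myeloma cells under basal unstimulated conditions; test concentration not given here.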 Particulars: higher = more signal.
A short description of assay [15]: calcein-AM signal in unstimulated myeloma cells – cell-based, calcein-AM fluorescence, 48 h, PK04 Diversity Set, profiling panel (AID 1166).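 Note: cells grown under basal conditions without added stimulus; test concentration not given here.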 Particulars: RPMI8226 myeloma viability, higher = more signal.
The nature of assay [16]: JC-1 mitochondrial signal, unstimulated HepG2 cells – cell-based, JC-1 fluorescence, 24 h, 100 nL compound, profiling panel (AID 1167). Note: test concentration not given here. The settings on record: HepG2 mitochondrial potential, higher = more signal.
A short description of assay [17]: JC-1 mitochondrial signal, unstimulated adipocytes – cell-based, JC-1 fluorescence, 3T3-L1 adipocytes, 24 h, 100 nL compound, profiling panel (AID 1168). Note: test concentration not given here. The settings on record: JC-1 mitochondrial fluorescence, higher = more signal, called active from +8 up or from −8 down.
A short description of assay [18]: JC-1 mitochondrial signal, unstimulated myeloma cells – cell-based, JC-1 fluorescence, RPMI8226, 24 h, 100 nL compound, profiling panel (AID 1169). Note: test concentration not given here. Particulars: JC-1 mitochondrial potential fluorescence, higher = more signal.
The nature of assay [19]: JC-1 mitochondrial signal, unstimulated MM1S myeloma – cell-based, JC-1 fluorescence, 24 h, 100 nL compound, profiling panel (AID 1170). Note: test concentration not given here. The settings on record: MM1S mitochondrial potential, higher = more signal.
Assay [20] can be described thus: resazurin metabolic signal in A549 cells – cell-based, resazurin fluorescence, 24 h, PK04 Diversity Set, profiling panel (AID 1171). Note: test concentration not given here. The settings on record: A549 viability, higher = more signal, called active from +8 up or from −8 down.

Drawing on PubChem BioAssay, this text covers z-score and composite z-score for 4 compounds.

Calls of active or inactive are those of the source.

Sequence of NADPH oxidase 4 (Homo sapiens) (Q9NPH5 whole entry, looked up): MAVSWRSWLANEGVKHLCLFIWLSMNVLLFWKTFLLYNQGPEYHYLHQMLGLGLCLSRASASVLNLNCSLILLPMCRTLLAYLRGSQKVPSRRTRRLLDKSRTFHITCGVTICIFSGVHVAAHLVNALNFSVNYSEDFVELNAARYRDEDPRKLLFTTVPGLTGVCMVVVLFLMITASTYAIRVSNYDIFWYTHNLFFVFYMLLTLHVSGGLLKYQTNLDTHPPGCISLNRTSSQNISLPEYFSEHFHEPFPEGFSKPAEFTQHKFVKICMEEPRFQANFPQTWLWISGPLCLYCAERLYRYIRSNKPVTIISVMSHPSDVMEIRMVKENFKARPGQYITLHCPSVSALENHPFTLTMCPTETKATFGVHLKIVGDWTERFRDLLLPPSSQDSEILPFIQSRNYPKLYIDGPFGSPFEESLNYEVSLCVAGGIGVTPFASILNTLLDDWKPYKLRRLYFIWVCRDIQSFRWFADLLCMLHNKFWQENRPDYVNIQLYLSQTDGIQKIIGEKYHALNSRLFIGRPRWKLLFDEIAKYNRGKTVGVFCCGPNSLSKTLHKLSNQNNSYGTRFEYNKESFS
Sequence of NADPH oxidase 2 (Homo sapiens) (P04839 whole entry, looked up): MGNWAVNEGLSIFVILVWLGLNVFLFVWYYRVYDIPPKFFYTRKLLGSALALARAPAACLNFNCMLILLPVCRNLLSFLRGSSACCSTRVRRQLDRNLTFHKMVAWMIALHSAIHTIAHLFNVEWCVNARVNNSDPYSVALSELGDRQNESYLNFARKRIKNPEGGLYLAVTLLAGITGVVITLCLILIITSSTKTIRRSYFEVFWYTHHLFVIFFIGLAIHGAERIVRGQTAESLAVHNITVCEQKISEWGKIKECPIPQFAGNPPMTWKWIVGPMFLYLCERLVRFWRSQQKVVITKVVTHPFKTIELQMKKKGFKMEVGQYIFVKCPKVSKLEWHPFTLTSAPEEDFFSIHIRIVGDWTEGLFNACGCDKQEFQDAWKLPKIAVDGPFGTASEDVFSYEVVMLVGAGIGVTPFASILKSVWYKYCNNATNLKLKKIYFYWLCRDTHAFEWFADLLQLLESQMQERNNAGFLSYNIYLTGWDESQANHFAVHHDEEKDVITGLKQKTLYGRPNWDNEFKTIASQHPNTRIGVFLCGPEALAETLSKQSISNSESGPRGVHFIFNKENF
Sequence of NADPH oxidase 5 (Homo sapiens) (Q96PH1 whole entry, looked up): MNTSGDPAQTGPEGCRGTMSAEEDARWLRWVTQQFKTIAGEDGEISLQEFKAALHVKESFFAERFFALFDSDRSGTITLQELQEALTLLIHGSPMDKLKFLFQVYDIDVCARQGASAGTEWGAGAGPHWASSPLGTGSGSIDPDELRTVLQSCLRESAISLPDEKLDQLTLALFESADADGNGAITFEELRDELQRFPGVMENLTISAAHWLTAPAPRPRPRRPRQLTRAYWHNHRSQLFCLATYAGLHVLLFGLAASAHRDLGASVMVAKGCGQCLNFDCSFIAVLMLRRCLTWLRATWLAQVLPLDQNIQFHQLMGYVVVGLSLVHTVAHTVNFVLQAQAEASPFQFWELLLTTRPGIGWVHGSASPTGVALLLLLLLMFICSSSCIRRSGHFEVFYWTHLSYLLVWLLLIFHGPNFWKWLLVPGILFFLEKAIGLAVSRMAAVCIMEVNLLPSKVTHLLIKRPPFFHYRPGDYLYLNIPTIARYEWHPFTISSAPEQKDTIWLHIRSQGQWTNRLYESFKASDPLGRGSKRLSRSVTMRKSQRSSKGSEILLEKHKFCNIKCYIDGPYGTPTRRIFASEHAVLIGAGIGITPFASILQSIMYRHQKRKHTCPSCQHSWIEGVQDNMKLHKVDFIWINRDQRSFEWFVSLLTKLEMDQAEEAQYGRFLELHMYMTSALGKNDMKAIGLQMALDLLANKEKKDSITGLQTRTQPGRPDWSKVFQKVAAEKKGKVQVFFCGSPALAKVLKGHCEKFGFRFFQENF

On to `COCCOC(=O)N1C(=O)[C@@]2(c3cc(C#Cc4ccc(OC)cc4)ccc31)[C@H](c1ccc(OCCO)cc1)N1[C@H](c3ccccc3)[C@H](c3ccccc3)OC(=O)[C@H]1[C@@H]2C(=O)Nc1nc2ccccc2s1`, for which the z-score in assay [1] was 0.905 (inactive); in [3], 4.12 (inactive); in [4], 2.5 (inactive); in [5] it was -0.16 (inactive); in [6] it was 2.13 (inactive); in assay [7] it was 0.0972. Also, the z-score is 1.29 (inactive) in assay [8]; 0.402 (inactive) in assay [9]; 0.944 in assay [10]; -0.922 in assay [11]; 0.829 in [12]; -1.26 in [13]. Moreover, the z-score in assay [14] was -0.569; in assay [15], -1.26; in assay [16] it was -2.86; in [17], 3.99 (inactive); in assay [18] it was -0.735; in [19] it was -1.13. The z-score in [20] was -0.285 (inactive). Also, in assay [2], the composite z-score was 0.101.
For the compound `COCCCNC(=O)[C@@]1(c2ccc([N+](=O)[O-])cc2)CC(=O)N(CC23CC4CC(CC(C4)C2)C3)[C@@H]1c1ccc(CO)cc1I`, the z-score was -0.355 (inactive) in assay [1]; 24 (active) in [3]; 8.65 (active) in assay [4]; 2.5 (inactive) in [5]; 2.31 (inactive) in assay [6]; -0.0623 in assay [7]. Also, the z-score in [8] was 2.08 (inactive); in assay [9], -1.02 (inactive); in [10] it was -0.233; in assay [11] it was -1.28; in assay [12], -0.64; in assay [13], -2.75. Also, the z-score in assay [14] is -3.75; in assay [15], -4.35; in [16] it was 2.16; in assay [17] it was -1.23 (inactive); in assay [18], -1.02; in [19], -1.81. For the same compound, the z-score in assay [20] is -2.76 (inactive). Further, the composite z-score in assay [2] was found to be 0.082.
Consider `C=C/C=C/[C@@H]1C(=C)CN([C@@H](Cc2ccccc2)C(=O)OC)[C@H]1[C@@H](O)Cc1ccccc1`, for which the z-score is 0.834 (inactive) in assay [1]; 0.743 (inactive) in assay [3]; 0.362 (inactive) in assay [4]; -0.41 (inactive) in [5]; 0.109 (inactive) in [6]; 0.294 in assay [7]. Also, the z-score in [8] was 0.0619 (inactive); in assay [9], -0.199 (inactive); in [10], 0.568; in assay [11], 0.192; in [12], -0.47; in [13], 0.438. Also, the z-score was -3.04 in [14]; -2.15 in [15]; -0.28 in assay [16]; 0.147 (inactive) in assay [17]; -0.975 in assay [18]; -2.24 in assay [19]. Further, the z-score in [20] was 0.663 (inactive). The composite z-score in assay [2] is -0.0601.
For the compound `O=C1N(CCS(=O)(=O)c2ccccc2)Cc2ccccc2[C@@H]2OC(c3ccc(OCCCO)cc3)=N[C@]12CCS(=O)(=O)c1ccccc1`, the z-score was -0.769 (inactive) in assay [1]; 26 (active) in [3]; 18.8 (active) in assay [4]; 3.14 (inactive) in assay [5]; 2.44 (inactive) in [6]; -0.355 in assay [7]. For the same compound, the z-score was 1.5 (inactive) in assay [8]; 2.01 (inactive) in assay [9]; 1.96 in assay [10]; 1.35 in [11]; 0.859 in [12]; 0.345 in assay [13]. The z-score in [14] is -0.635; in assay [15] it was -1; in assay [16], -1.65; in assay [17] it was 1.72 (inactive); in [18] it was -0.933; in assay [19] it was -1.01. The z-score in assay [20] was 0.409 (inactive). Moreover, in assay [2], the composite z-score amounted to 0.568.
